# Data taken from PubChem BioAssay.
# Values joined by “and” are separate entries in the source; they are usually repeats but may differ in a detail not shown here. Equal entries are not always repeated. Active and inactive are the calls of the source.
# Legend:
# [1] = A549 cell viability effects, profiling panel, calcein-AM fluorescence, 48 h, basal (AID 1162); conditions: higher = more signal
# [2] = adipocyte viability effects, profiling panel, cell-based, 3T3-L1 adipocytes, calcein-AM fluorescence, 48 h, basal (AID 1163); conditions: 3T3-L1 adipocytes viability, higher = more signal
# [3] = HepG2 cell viability effects, profiling panel, calcein-AM fluorescence, 48 h, basal (AID 1164); conditions: higher = more signal
# [4] = MM1S cell viability effects, profiling panel, calcein-AM fluorescence, 48 h, basal (AID 1165); conditions: higher = more signal;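 further: viability of MM1S multiple myeloma cells under basal unstimulated conditions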
# [5] = basal RPMI8226 viability, no added stimulus, profiling panel, cell-based, calcein-AM fluorescence, 48 h, PK04 Diversity Set (AID 1166); conditions: RPMI8226 myeloma viability, higher = more signal;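 further: cells grown under basal conditions without added stimulus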
# [6] = basal HepG2 mitochondrial membrane potential changes, profiling panel, cell-based, JC-1 fluorescence, 24 h, 100 nL compound (AID 1167); conditions: higher = more signal
# [7] = basal 3T3-L1 adipocyte mitochondrial potential changes, profiling panel, cell-based, JC-1 fluorescence, 3T3-L1 adipocytes, 24 h, 100 nL compound (AID 1168); conditions: JC-1 mitochondrial fluorescence, higher = more signal, called active from +8 up or from −8 down
# [8] = basal RPMI8226 mitochondrial membrane potential changes, profiling panel, cell-based, JC-1 fluorescence, 24 h, 100 nL compound (AID 1169); conditions: RPMI8226 myeloma, JC-1 mitochondrial potential fluorescence, higher = more signal
# [9] = basal MM1S mitochondrial membrane potential changes, profiling panel, cell-based, JC-1 fluorescence, 24 h, 100 nL compound (AID 1170); conditions: higher = more signal
# [10] = A549 lung cancer cell viability effects, profiling panel, resazurin fluorescence, 24 h, PK04 Diversity Set (AID 1171); conditions: higher = more signal, called active from +8 up or from −8 down
# Further: test concentration not given here.
Structure (SMILES),z-score [1],z-score [2],z-score [3],z-score [4],z-score [5],z-score [6],z-score [7],z-score [8],z-score [9],z-score [10]
CC(C)C(=O)N[C@@H]1CCCN1C(=O)C=Cc1ccccc1,0.516,0.709,0.546,0.391,-0.463,-0.201,-0.481 (inactive),0.119,0.304,-0.123 (inactive)
CC(CO)N1C(=O)[C@@H]2C3C(=O)OCCC=C[C@H]3OC23C=CCN(CCN2CCOCC2)C(=O)[C@@H]13 (stereo not given in full),-0.438 and -0.439,-0.465 and 0.0431,-1.36 and -0.421,0.19 and 0.248,-0.174 and -0.382,-0.41 and -1.09,-0.189 (inactive) and -0.818 (inactive),-0.00565 and 0.13,-0.137 and -0.0991,-0.298 (inactive) and 0.141 (inactive)
C[C@@H]1CN2[C@@H](CC[C@@H](C)[C@@H]2c2ccc(Br)cc2)C(=O)O1,-0.133 and 0.551,0.706 and 0.0322,-0.163 and 0.959,0.248 and 0.391,-0.0928 and 0.767,0.446 and 0.56,-0.0606 (inactive) and 0.229 (inactive),0.05 and 0.203,1.26 and -0.901,0.131 (inactive) and -1.45 (inactive)
COc1ccc(O[C@H]2C=C[C@@H](c3ccccc3)O[C@@H]2COC(=O)CCC(C)=NO[C@H](C)c2cn([C@H](CO)Cc3ccccc3)nn2)cc1,-0.748 and -0.352,0.498 and 0.0533,-1.06 and -0.619,-0.764 and -2.3,-2.54 and -1.69,-0.796 and -0.898,-2.62 (inactive) and -0.634 (inactive),0.0444 and -0.196,-0.704 and 0.182,0.385 (inactive) and 0.277 (inactive)
C[C@@H]1CC[C@H]2C(=O)N3[C@@H](CC[C@@H](C)[C@@H]3c3ccc(-c4ccco4)cc3)C(=O)N2[C@H]1c1ccc(-c2ccco2)cc1,-0.521 and 0.709,0.489 and 0.992,-0.676 and -0.195,-0.372 and -2.15,-0.537 and -1.3,-1.41 and -2.19,-0.996 (inactive) and -0.779 (inactive),0.299 and -0.414,0.863 and 0.498,-0.244 (inactive) and 1.43 (inactive)
CCOC(=O)C[C@H]1[C@H](OC(=O)c2ccccc2-c2ccccc2)[C@@H](NC(=O)Cc2ccc(OC)cc2)c2cc(OCCCO)ccc2N1C(=O)Cc1ccc(OC)cc1,0.615 and 0.158,1.92 and 0.0868,-0.0677 and -0.11,0.902 and -0.0317,0.869 and -0.427,3.07 and 0.376,0.491 (inactive) and 0.191 (inactive),0.846 and -0.309,1.46 and 0.00765,0.615 (inactive) and 0.786 (inactive)
Cc1cc2c(nc1C)CCCN2CC(O)CN1CCCc2nc(-c3ccc(Br)cc3)ccc21 (stereo not given),-0.243 and -0.599,0.929 and 0.303,-0.749 and -0.129,0.916 and -1.24,-2.13 and -0.178,0.36 and 0.768,-0.855 (inactive) and -1.29 (inactive),0.144 and -0.0117,-0.488 and 0.538,-0.347 (inactive) and 0.0661 (inactive)
C=CCN(CCCC)C(=O)C1N(C(C)(C)CO)C(=O)C2C(C(=O)O)C3C=CC21O3 (stereo not given),-0.77 and -0.624,0.75 and 0.349,0.0674 and -0.857,1.09 and -0.12,-0.539 and 0.144,-0.553 and -0.548,-0.134 (inactive) and 0.142 (inactive),0.354 and 0.826,-0.283 and -0.384,0.289 (inactive) and -0.11 (inactive)
C[N+](C)(C)CCCCNC(=O)[C@@H]1C[C@@H]2C(=O)N[C@@H](CCCC[N+](C)(C)C)C(=O)N2[C@@H]1c1cccc(OCCO)c1,0.901 and 1.05,0.462 and -0.276,-0.517 and 0.473,-0.531 and -0.212,-0.719 and -0.495,0.0138 and 1.44,-0.393 (inactive) and 0.547 (inactive),0.352 and -0.897,-0.218 and 0.26,-0.375 (inactive) and -0.0246 (inactive)
CCCNC(=O)OC[C@H]1O[C@H](CCON=C(C)CCC(=O)OC[C@H]2O[C@H](C#Cc3ccccc3)C=C[C@@H]2Oc2ccc(C)cc2)C=C[C@@H]1Oc1ccc(OC)cc1,-0.284,-0.182,-0.433,-0.321,0.0363,1.38,-1.31 (inactive),0.15,-0.435,0.835 (inactive)
CC(C)OC(=O)C=C1C[C@@H](c2ccccc2)O[C@@H](c2ccccc2)O1,0.604 and -0.204,0.211 and 0.24,1.57 and 0.805,-1.8 and -3.29,-0.192 and -1.79,1.06 and -0.0936,0.383 (inactive) and 1.71 (inactive),-0.374 and -0.422,-2.57 and -3.36,1.28 (inactive) and 0.255 (inactive)
COC(=O)C1=C(C)N(Cc2ccccc2)C2=C3C(=O)CCC[C@@H]3[C@@](O)(C(=O)OC)C(=O)N2[C@@H]1c1ccccc1,0.941 and 0.383,0.662 and -0.219,0.408 and -0.0984,-2.99,0.28 and -2.5,1.07 and -0.0794,-0.512 (inactive) and 0.739 (inactive),0.0423 and -0.467,1.36 and -0.505,0.477 (inactive) and 0.238 (inactive)
C=C[C@H](C)[C@H](O)c1ccc(O)c2ccccc12,0.0619 and 0.429,0.114 and -0.0793,-0.461 and 0.756,-2.53 and -2.69,-0.233 and -0.17,-1.28 and -0.0285,-0.193 (inactive) and 1.11 (inactive),-1.01 and 0.71,-1.76 and 0.307,-0.52 (inactive) and -0.539 (inactive)
C=CC[C@@H](O)c1ccc(OCCO)cc1,0.589 and 0.923,-0.0396 and 0.764,1.22 and 0.876,1.17 and 1.23,0.834 and -1.19,1.28 and 1.15,-0.53 (inactive) and 0.676 (inactive),0.871 and 0.81,0.00142 and 1.08,-0.707 (inactive) and -0.779 (inactive)
CO[C@@H]1C=CCC(=O)N2CCC[C@H]2C(=O)OC[C@H](C)C(=O)OC[C@H]1C,0.616,0.345,1.33,0.383,-0.87,0.872,0.673 (inactive),-0.0289,0.331,0.87 (inactive)
CCOC(=O)[C@@H]1CC=C2CC1C(=O)N1CCC[C@@H]1[C@H]2O[Si](C)(C)C(C)(C)C (stereo not given in full),-0.366 and -0.566,-0.0834 and 0.84,-0.45 and -1.76,-0.204 and -0.227,-1.71 and -2.37,-1.48 and 0.214,-0.649 (inactive) and 0.192 (inactive),-0.0804 and 0.132,0.144 and 0.321,0.016 (inactive) and 2.5 (inactive)
C=C[C@@H](OC)[C@H](O)c1ccc(OC)c(O)c1,-0.72 and 0.387,1.21 and 1.57,-1.02 and 0.209,-1.16 and 0.905,-1.3 and 0.14,-0.782 and 0.179,-1.44 (inactive) and 0.912 (inactive),-0.205 and -0.346,-0.297 and 1,-0.693 (inactive) and 0.835 (inactive)
CCN1C(=O)[C@H]2[C@H]3[C@H](O)[C@H](O)CC(=NOC[C@@H](O)COCc4ccco4)[C@@H]3CC[C@H]2C1=O,0.107 and -0.737,-0.233 and 1.1,-0.417 and -0.814,0.0026 and 0.228,-1.35 and -1.38,-0.48 and -0.487,-0.844 (inactive) and -0.925 (inactive),0.0424 and 0.122,0.104 and 0.0266,-0.767 (inactive) and -1.14 (inactive)
C=CCN(Cc1ccccc1)C(=O)C1N(C(C)(C)CO)C(=O)C2C(C(=O)O)C3C=CC21O3 (stereo not given),-0.535 and -0.297,-0.355 and 0.134,-1.11 and 0.0167,0.0296 and 1.03,0.0867 and -0.103,-0.955 and -0.123,0.0762 (inactive) and -0.264 (inactive),0.248 and 0.652,-0.16 and -0.15,-0.363 (inactive) and 0.344 (inactive)
C=C[C@@H](C)[C@@H](O)c1ccc(OCCO)cc1,-0.61 and 0.227,0.513 and 0.464,-0.976 and 0.692,0.958 and -0.872,-0.754 and 0.96,0.299 and 1.09,-0.82 (inactive) and -0.165 (inactive),-0.0815 and 0.346,0.287 and -0.925,0.175 (inactive) and -0.652 (inactive)
CC(C)OC(=O)C=C1C[C@@H](c2cccc(C(F)(F)F)c2)O[C@@H](c2cccc(C(F)(F)F)c2)O1,0.133 and 0.343,-0.425 and 0.279,0.957 and 0.258,-0.499 and -1,-0.195 and -0.167,-0.447 and 0.606,0.297 (inactive) and 0.121 (inactive),-0.897 and -0.238,-3.24 and -1.09,0.308 (inactive) and 1 (inactive)
C#CCN1C(/C=C/c2ccccc2)C(=O)OC[C@H]1c1ccccc1 (stereo not given in full),-0.002 and -0.112,1.74 and 0.227,-0.0288 and -0.167,-0.0906 and -0.0281,-0.712 and -1.8,1.04 and 0.221,1.37 (inactive) and 0.0383 (inactive),-0.749 and 0.481,-0.328 and -1.12,-0.925 (inactive) and 1.15 (inactive)
C=C(C)C(=O)OC[C@@H]1CN2[C@@H](CC[C@@H](C)[C@@H]2c2ccc(Br)cc2)C(=O)O1,0.254,-0.2,1.08,0.419,0.427,0.642,0.945 (inactive),-0.28,-0.631,0.173 (inactive)
C=CCN(C(=O)C1N(C(C)(C)CO)C(=O)C2C(C(=O)O)C3C=CC21O3)c1ccc(OC)cc1 (stereo not given),0.396 and 0.242,0.682 and -0.0179,-0.394 and -0.112,0.925 and 0.494,0.463 and 0.475,0.414 and 0.332,0.688 (inactive) and 0.702 (inactive),0.9 and -0.286,0.646 and 0.841,0.377 (inactive) and 0.109 (inactive)
Cc1cc2c(nc1C)CCCN2CC(C)ON=C[C@@H](C)[C@H](OCc1ccccc1)C(C)C (stereo not given in full),-0.351,-0.641,0.122,-1.24,-0.583,-0.741,-0.827 (inactive),0.708,-0.483,-0.522 (inactive)
C=CCN(C(=O)C(c1cccs1)N(CCOCCO)C(=O)/C=C\C(=O)O)c1ccc(OC)cc1 (stereo not given),0.995 and 1.98,0.372 and -0.509,1.23 and 0.751,1.3 and 1.57,0.566 and 0.95,0.506 and 1.39,-2.4 (inactive) and 1.53 (inactive),-0.0898 and 0.302,-1.19 and 0.702,0.18 (inactive) and 0.294 (inactive)
C=CCN(CCCC)C(=O)C1N(c2ccc(CCO)cc2)C(=O)C2C(C(=O)O)C3C=CC21O3 (stereo not given),-0.635 and 0.444,0.79 and 0.378,-0.97 and -0.116,0.853 and 1.11,-0.0527 and 0.0382,-0.63 and 0.869,-0.915 (inactive) and 1.18 (inactive),0.16 and 0.0627,0.748 and 1.93,-0.223 (inactive) and -0.442 (inactive)
C=CCN(CCCCC)C(=O)C(c1cccs1)N(C(=O)/C=C\C(=O)O)c1ccc(CCO)cc1 (stereo not given),1.11 and 0.437,-4.27 and -0.651,0.877 and 1.59,1.78 and 1.21,-0.174 and 0.104,-0.087 and 0.966,-0.177 (inactive) and 0.506 (inactive),1.26 and -0.556,-0.138 and -0.377,-0.235 (inactive) and -0.813 (inactive)
